# The source made the active and inactive calls. Unless noted, the rule behind the calls is not given here.
# Key:
# [1] = anti-His antibody binders, primary screen, artefact control for SMM control protein annotation, biochemical, small-molecule microarray, 635 nm fluorescence (AID 1128); conditions: anti-His Alexa647 antibody binding, higher = more signal;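 note: score merges feature fluorescence with signal-to-noise for each printed compound spot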
# [2] = test system: Human papillomavirus type 1a E7 protein (residues 1-88); assay: HPV1a E7 small-molecule binders, primary screen, biochemical, small-molecule microarray, residues 1-88, 635 nm (AID 1129); conditions: small-molecule microarray binding, fluorescence 635 nm; higher = more signal
# [3] = biological target: Focal adhesion kinase 1 (Homo sapiens) (UniProt Q05397); assay: small-molecule microarray binders of FAK, primary screen, biochemical, 635/667 nm fluorescence, BSA, DTT (AID 1130); conditions: PTK2 binding, 635 nm fluorescence, higher = more signal;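 note: composite of spot emission at 667 nm and signal to noise over triplicate slides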
# [4] = test system: Fibrinogen (Alexa647-labelled); assay: fibrinogen binders on compound microarrays, profiling panel, artefact control for SMM control-protein annotation, biochemical, small-molecule microarray, 635/667 nm fluorescence (AID 1131); conditions: fibrinogen-A647 binding fluorescence, higher = more signal;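 note: z-score merges 667 nm fluorescence with per-spot signal-to-noise over triplicate slides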
# [5] = biological target: Follistatin (Homo sapiens) (UniProt P19883); assay: follistatin binders on small-molecule microarrays, primary screen, biochemical, small-molecule microarray, 635/667 nm fluorescence (AID 1132); conditions: FST binding, 635 nm fluorescence, higher = more signal
# [6] = biological target: Fibroblast growth factor 2 (Homo sapiens) (UniProt P09038); assay: FGF2 binders on small-molecule microarrays, primary screen, biochemical, small-molecule microarray, 635/667 nm fluorescence (AID 1133); conditions: small-molecule microarray binding, FGF2, fluorescence 635/667; higher = more signal
# [7] = mitochondrial membrane potential change in A549 cells, profiling panel, cell-based, JC-1 fluorescence, basal, 24 h, 100 nL (AID 1138); conditions: higher = more signal;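 note: A549 lung adenocarcinoma cells under basal conditions with no added stimulus; test concentration not given here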
# Lefty1 = Lefty1 binders on small-molecule microarrays, primary screen, biochemical, small-molecule microarray, 635/667 nm fluorescence (AID 1139); conditions: small-molecule microarray binding, fluorescence 635/667; higher = more signal
# [8] = test system: wheat germ agglutinin (Triticum aestivum), Alexa647-labelled; assay: wheat germ agglutinin binders on compound microarrays, profiling panel, artefact control for SMM control-protein annotation, biochemical, small-molecule microarray, 635/667 nm fluorescence (AID 1140); conditions: WGA-A647 binding, 635 nm fluorescence, higher = more signal;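 note: score merges 667 nm feature emission with signal to noise over triplicate slides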
# [9] = biological target: Luciferin 4-monooxygenase (Photinus pyralis) (UniProt P08659); assay: firefly luciferase enzyme inhibitors, primary screen, biochemical, luminescence, purified enzyme, 2006 set (AID 1141); conditions: SteadyGlo luminescence, 30 min, higher = more signal, called active from +8 up or from −8 down;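 note: cell-free assay with purified firefly luciferase at 100 ng per well in PBS; test concentration not given here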
# [10] = test system: Wnt5a (protein binding on small-molecule microarray); assay: Wnt5a binders on small-molecule microarray, primary screen, biophysical, 635/667 nm fluorescence (AID 1142); conditions: 635 nm fluorescence, higher = more signal;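 note: fluorescence read at 667 nm with signal to noise per printed feature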
# [11] = cell viability in Huh7 cells, primary screen, cytotoxicity control for HCV replication inhibitor project, CellTiter-Glo luminescence, basal, 48 h (AID 1143); conditions: Huh7 HCV replicon, higher = more signal, called active from +8 up or from −8 down;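 note: Huh7 hepatoma cells carrying a hepatitis C replication reporter with no stimulus; test concentration not given here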
# [12] = P. aeruginosa biofilm formation inhibitors, primary screen, PAO1 strain, BacTiter-Glo luminescence, LB-PBS (AID 1144); conditions: 12 h, higher = more signal
# [13] = CREB reporter modulators without forskolin, primary screen, cell-based, PC12, CRE-LacZ reporter, unstimulated (AID 1145); conditions: no forskolin, luminescence, 4.5 h, higher = more signal, called active from +8 up or from −8 down
# [14] = CREB reporter modulators under forskolin, primary screen, cell-based, PC12, CRE-LacZ reporter, forskolin-stimulated (AID 1146); conditions: luminescence, 4.5 h, higher = more signal, called active from +8 up or from −8 down;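 note: PC12 cells with 6xCRE LacZ reporter stimulated by forskolin 10 µM; beta-galactosidase reporter signal reflecting CREB driven transcription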
# [15] = biological target: Streptavidin (Streptomyces avidinii) (UniProt P22629); assay: streptavidin binders on small-molecule microarray, primary screen, artefact control for SMM compound annotation, biophysical, 635/667 nm fluorescence (AID 1147); conditions: streptavidin binding, higher = more signal;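 note: signal reflects streptavidin binding to arrayed compounds as a control protein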
# [16] = small-molecule binders of probe aInhba, primary screen, biochemical, small-molecule microarray, 635/667 nm fluorescence (AID 1148); conditions: higher = more signal;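 note: score merges 667nm spot fluorescence with signal-to-noise for antibody binding to printed compounds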
# Torsin-1A (Homo sapiens) [17] = biological target: Torsin-1A (Homo sapiens) (UniProt O14656); assay: torsin A binders from cell lysate, primary screen, small-molecule microarray, wild-type, 635/667 nm (AID 1149); conditions: COS7 hTOR1A-WT lysate, 635 nm fluorescence, higher = more signal
# Torsin-1A (Homo sapiens) [18] = biological target: Torsin-1A (Homo sapiens) (UniProt O14656); assay: small-molecule binders of mutant TOR1A in lysate, primary screen, cell lysate, small-molecule microarray, COS7 lysate, 635/667 nm fluorescence (AID 1150); conditions: COS7 hTOR1A mutant lysate, 635 nm fluorescence, higher = more signal;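 note: score pools 667 nm emission and signal to noise measuring lysate protein binding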
# [19] = test system: Sonic hedgehog protein (Shh); assay: small-molecule binders of Shh protein, primary screen, biochemical, small-molecule microarray, 635/667 nm fluorescence (AID 1151); conditions: small-molecule microarray binding, 635 nm fluorescence; higher = more signal;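 note: Shh protein binding to compounds spotted on small-molecule microarray slides; score combines spot fluorescence intensity with signal-to-noise across triplicate slides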
# Fibroblast growth factor 2 (Homo sapiens), sequence (P09038 whole entry, looked up): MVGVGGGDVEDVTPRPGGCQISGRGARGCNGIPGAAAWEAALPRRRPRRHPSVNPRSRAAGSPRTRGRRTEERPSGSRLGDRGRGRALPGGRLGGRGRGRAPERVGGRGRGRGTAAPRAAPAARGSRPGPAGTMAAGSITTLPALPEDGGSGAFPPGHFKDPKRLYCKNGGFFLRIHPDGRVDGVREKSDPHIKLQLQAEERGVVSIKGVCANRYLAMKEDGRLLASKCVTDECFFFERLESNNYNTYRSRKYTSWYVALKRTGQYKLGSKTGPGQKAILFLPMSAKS
# Torsin-1A (Homo sapiens), sequence (O14656 whole entry, looked up): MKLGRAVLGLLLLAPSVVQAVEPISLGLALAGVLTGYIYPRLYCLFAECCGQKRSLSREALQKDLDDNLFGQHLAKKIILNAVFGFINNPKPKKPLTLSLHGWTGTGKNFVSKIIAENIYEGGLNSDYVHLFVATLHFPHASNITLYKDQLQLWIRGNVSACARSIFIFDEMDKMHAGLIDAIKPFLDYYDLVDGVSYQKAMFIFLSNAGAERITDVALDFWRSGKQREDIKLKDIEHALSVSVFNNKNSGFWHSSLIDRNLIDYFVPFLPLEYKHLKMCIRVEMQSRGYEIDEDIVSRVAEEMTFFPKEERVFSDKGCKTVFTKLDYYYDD
# Focal adhesion kinase 1 (Homo sapiens), sequence (Q05397 whole entry, looked up): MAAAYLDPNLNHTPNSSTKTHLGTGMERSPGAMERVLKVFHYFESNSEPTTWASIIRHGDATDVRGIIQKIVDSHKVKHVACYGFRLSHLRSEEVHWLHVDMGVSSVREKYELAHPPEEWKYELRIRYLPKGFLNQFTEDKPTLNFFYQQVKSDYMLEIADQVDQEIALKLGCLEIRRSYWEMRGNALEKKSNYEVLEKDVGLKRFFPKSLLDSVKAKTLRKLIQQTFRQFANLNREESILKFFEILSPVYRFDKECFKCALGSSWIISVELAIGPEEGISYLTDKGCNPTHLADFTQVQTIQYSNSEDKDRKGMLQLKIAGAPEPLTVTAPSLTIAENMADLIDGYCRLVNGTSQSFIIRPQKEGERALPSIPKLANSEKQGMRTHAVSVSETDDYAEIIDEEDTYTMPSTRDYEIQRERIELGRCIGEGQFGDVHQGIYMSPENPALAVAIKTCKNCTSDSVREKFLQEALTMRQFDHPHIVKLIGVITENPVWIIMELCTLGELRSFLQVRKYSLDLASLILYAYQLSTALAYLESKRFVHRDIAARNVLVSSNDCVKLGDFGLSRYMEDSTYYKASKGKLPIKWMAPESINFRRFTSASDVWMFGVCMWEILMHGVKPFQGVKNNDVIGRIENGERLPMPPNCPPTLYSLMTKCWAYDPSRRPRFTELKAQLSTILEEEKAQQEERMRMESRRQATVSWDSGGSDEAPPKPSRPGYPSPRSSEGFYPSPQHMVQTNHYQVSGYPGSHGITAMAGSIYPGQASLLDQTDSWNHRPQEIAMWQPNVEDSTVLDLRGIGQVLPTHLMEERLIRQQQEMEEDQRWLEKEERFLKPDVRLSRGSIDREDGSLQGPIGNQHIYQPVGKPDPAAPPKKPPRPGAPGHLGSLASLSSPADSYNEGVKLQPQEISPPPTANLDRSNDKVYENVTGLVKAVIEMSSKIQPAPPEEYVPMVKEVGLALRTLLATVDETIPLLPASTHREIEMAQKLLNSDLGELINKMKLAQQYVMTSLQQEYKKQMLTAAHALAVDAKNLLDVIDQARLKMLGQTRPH
# Follistatin (Homo sapiens), sequence (P19883 whole entry, looked up): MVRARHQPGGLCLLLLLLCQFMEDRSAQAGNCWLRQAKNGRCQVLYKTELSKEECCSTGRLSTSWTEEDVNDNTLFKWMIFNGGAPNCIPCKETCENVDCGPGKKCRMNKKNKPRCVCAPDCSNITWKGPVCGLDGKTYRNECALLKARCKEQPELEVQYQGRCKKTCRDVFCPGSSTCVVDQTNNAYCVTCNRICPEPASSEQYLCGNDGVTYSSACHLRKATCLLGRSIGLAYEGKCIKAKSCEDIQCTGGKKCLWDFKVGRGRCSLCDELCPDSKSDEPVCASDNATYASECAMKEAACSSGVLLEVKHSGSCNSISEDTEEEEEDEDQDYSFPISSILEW
# Luciferin 4-monooxygenase (Photinus pyralis), sequence (P08659 whole entry, looked up): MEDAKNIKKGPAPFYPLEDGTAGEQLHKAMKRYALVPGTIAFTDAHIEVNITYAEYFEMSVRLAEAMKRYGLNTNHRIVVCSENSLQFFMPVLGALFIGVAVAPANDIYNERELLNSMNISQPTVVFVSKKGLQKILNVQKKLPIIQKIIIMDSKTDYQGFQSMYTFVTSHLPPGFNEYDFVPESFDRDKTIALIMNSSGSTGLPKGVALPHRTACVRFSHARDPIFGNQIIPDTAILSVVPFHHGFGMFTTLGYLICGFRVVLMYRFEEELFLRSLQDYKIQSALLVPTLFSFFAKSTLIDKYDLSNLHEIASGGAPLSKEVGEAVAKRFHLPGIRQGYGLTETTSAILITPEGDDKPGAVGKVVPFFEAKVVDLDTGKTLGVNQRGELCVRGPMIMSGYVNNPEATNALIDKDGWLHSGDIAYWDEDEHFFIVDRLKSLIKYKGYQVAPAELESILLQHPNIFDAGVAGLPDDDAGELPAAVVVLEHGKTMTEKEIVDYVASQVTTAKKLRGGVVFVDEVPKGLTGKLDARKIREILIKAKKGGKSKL
# Streptavidin (Streptomyces avidinii), sequence (P22629 whole entry, looked up): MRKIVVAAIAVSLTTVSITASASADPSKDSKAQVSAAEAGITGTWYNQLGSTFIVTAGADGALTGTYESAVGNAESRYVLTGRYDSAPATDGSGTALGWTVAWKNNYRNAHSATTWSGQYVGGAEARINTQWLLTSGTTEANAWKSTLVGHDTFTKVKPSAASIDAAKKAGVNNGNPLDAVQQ
Structure (SMILES),composite z-score [1],composite z-score [2],composite z-score [3],composite z-score [4],composite z-score [5],composite z-score [6],z-score [7],composite z-score (Lefty1),composite z-score [8],z-score [9],composite z-score [10],z-score [11],z-score [12],z-score [13],z-score [14],composite z-score [15],composite z-score [16],composite z-score (Torsin-1A (Homo sapiens) [17]),composite z-score (Torsin-1A (Homo sapiens) [18]),composite z-score [19]
CCCC[C@H]1OB(O)C[C@H]2C1=C(COc1ccccc1)C[C@H]1C(=O)N(Cc3ccccc3)C(=O)[C@H]12,0.755,0.692,0.314,0.817,0.512,0.291,0.742,0.872,0.571,0.258 (inactive),-0.0155,-1.72 (inactive),-0.375 (inactive),1.13 (inactive),-0.208 (inactive),1.49,-0.0136,-0.518,0.106,1.76
C=C(CCCC)C(=O)CC[C@H](OC(C)=O)c1ccc(CO)o1,-0.273,0.228,-0.0408,-0.332,1.03,0.361,-0.0332,0.861,-0.276,-1.77 (inactive),0.0631,-3.11 (inactive),-0.312 (inactive),0.508 (inactive),-0.79 (inactive),-0.264,-0.0427,-0.423,0.794,1.99
CC(C)(C)OC(=O)CC[C@@]1(C(N)=O)N=C(c2ccc(OCCCO)cc2)O[C@@H]1c1ccccc1N=[N+]=[N-],1.12,0.886,1.1,1.06,1.21,1.12,-0.04,0.512,0.884,-10.5 (active),0.672,-0.858 (inactive),0.61 (inactive),0.204 (inactive),-0.208 (inactive),1.12,-0.0695,2.08,1.31,-0.179
C[N+](C)(C)CCCCNC(=O)[C@H]1C[C@H]2C(=O)N3CCC[C@H]3C(=O)N2[C@H]1c1ccc(O)cc1,2.67,-0.0698,0.446,0.228,1.46,1.81,-0.515,1.49,0.282,-0.679 (inactive),0.554,-0.102 (inactive),0.014 (inactive),-0.821 (inactive),-0.512 (inactive),0.319,-0.164,1.84,1.66,1.86
COCCOC(=O)N1C(=O)[C@@]2(c3cc(C#CCC(C(=O)OC)C(=O)OC)ccc31)[C@H](c1ccccc1OCCO)N1[C@H](c3ccccc3)[C@H](c3ccccc3)OC(=O)[C@H]1[C@@H]2C(=O)Nc1nc2ccccc2s1,2.04,0.946,0.767,0.945,1.16,1.58,-1.64,1.55,0.577,-2.57 (inactive),0.964,-2.67 (inactive),-1.9 (inactive),-0.375 (inactive),-0.705 (inactive),0.129,0.135,0.983,1.08,1.49
C[n+]1ccc2ccc(O)cc2c1,1.81,-0.495,0.132,-0.399,1.37,1.68,-0.924,1.54,-0.37,0.591 (inactive),0.247,-0.289 (inactive),0.125 (inactive),0.389 (inactive),-0.287 (inactive),-0.426,-0.0405,2.27,1.19,1.95
NC(=O)[C@@]1(CCS(=O)(=O)c2ccccc2)N=C(c2ccc(OCCCO)cc2)O[C@H]1c1ccccc1,2.14,1.27,0.533,1.02,0.78,-0.507,-0.309,-0.0434,1.17,0.155 (inactive),0.211,-5.04 (inactive),0.814 (inactive),0.0451 (inactive),-1.38 (inactive),0.856,0.0872,0.699,0.799,-1.2
O=c1cccc(-c2cccc3ccccc23)o1,0.874,1.2,1.35,0.708,0.26,-0.32,0.316,-0.789,0.8,1.52 (inactive),-0.0859,-0.779 (inactive),-0.469 (inactive),0.182 (inactive),0.092 (inactive),0.112,-0.0471,0.272,-0.0514,-0.343
COC(=O)[C@@]1(Cc2ccc(F)cc2)[C@H]2c3cc(C(=O)N(C)C)n(CCCNc4ccc(C(F)(F)F)cc4Cl)c3C[C@H]2CN1C(=O)c1ccccc1,2.17,1.24,0.903,1.01,0.543,-0.123,0.284,0.0748,1.3,0.579 (inactive),0.72,-3.53 (inactive),-0.119 (inactive),-0.379 (inactive),0.607 (inactive),1.8,0.572,-0.335,0.547,-0.576
CN(C)CCCC[C@@H]1NC(=O)[C@@H]2C[C@H](C(=O)NCCCCCCN)[C@H](c3ccc(O)cc3)N2C1=O,0.297,1.19,1.55,0.763,1.35,0.787,-0.729,0.829,0.998,0.37 (inactive),0.346,0.255 (inactive),-0.481 (inactive),-0.122 (inactive),0.208 (inactive),1.19,0.554,0.613,0.901,0.945
CCCCN1CC=CC23O[C@@H]4/C=C\CCCOC(=O)C4[C@H]2C(=O)N(C(C)CO)[C@@H]3C1=O (stereo not given in full),-1.02,-0.582,-0.56,0.347,-0.446,-0.38,0.532,-0.291,-0.362,-0.315 (inactive),-0.286,0.33 (inactive),-1.35 (inactive),-0.907 (inactive),-0.679 (inactive),-0.559,-0.05,-0.534,-0.804,0.732

# Reference: PubChem BioAssay
